NPSR antagonist = blocks cAMP signaling of the human neuropeptide S receptor. CHO-NPSR cells, cAMP TR-FRET, antagonist mode. Potency, µM (top dose mostly 38.3 µM), for the others: top-dose activity change, negative = inhibition, hits mostly inhibitors. AID 1461. 1% of 220,000 active. Q6W5P4; active means well fitted curve in the direction sought with a large enough effect; inconclusive means small, poorly fitted or top-dose-only effect, or another doubt; inactive means no such curve, though single readings can be large; an effect the other way counts as inactive or inconclusive; further: potency means the concentration at half of the fitted maximal effect; nearly all actives have a fitted effect of over 50% in size
IMPase Li cell = IMPase inhibition in cells with lithium potentiation. CHO-M1 cells, IP1 TR-FRET (IP-One), carbachol + lithium. Potency, µM (highest dose often 59.4 µM), for inactives: at the highest dose activity, negative = IMPase inhibition, most hits filed as inhibitors. 0.35% of 210,000 active. AID 1457; active means well fitted curve in the direction sought with a large enough effect; inconclusive means small, poorly fitted or top-dose-only effect, or another doubt; inactive means no such curve, though single readings can be large; an effect the other way counts as inactive or inconclusive;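 further: IP1 builds up when IMPase is blocked and the TR-FRET signal falls; potency means the concentration at half of the fitted maximal effect; plate controls were basal vehicle for no effect and high inhibitor control for full effect; nearly all actives have a fitted effect of over 50% in size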
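CHO-M1, 2000 cells/well, 16–30 h culture; cpd + low Li+, 30 min 37C; lysis with d2-IP1/Eu-anti-IP1 Ab, 10 min RT; TR-FRET 665/620 ratio and 620 channel; AC50 via Hill.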
PNC inhibitor = inhibitors of perinucleolar compartment assembly | PC3M PTB-GFP, PNC prevalence imaging, 16 h; hits give low values | activity change (PNC), negative = inhibition, % at 10 µM | 3.1% of 140,000 active;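 active means readout at or below -70, meaning at least 70% loss of cells showing the perinucleolar compartment, a nuclear body marking cancer cells; inconclusive means readout between -30 and a set limit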;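 further: plate controls were DMSO wells for no effect and camptothecin positive control wells for full effect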
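Compounds are pinned in duplicate onto adhered PC3M cells stably expressing GFP-tagged PTB and incubated 16 h at 37 C. Cells are then fixed, nuclei stained with Hoechst, and PNC-positive cells counted.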
HPGD block = inhibitors of human 15-hydroxyprostaglandin dehydrogenase (HPGD) | purified HPGD, NADH fluorescence kinetic, PGE2 substrate | AID 894 | Potency, µM, for inactives: at the highest dose activity change, negative = inhibition, hits mostly inhibitors | 4.3% of 150,000 active | P15428; further: potency means the concentration at half of the fitted maximal effect
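NADH formation kinetics: reaction with 30 uM PGE2 and 1 mM NAD+ (final), 20 nM enzyme, Tris-HCl pH 8 with Tween 20, after 15 min compound preincubation at room temperature. Fluorescence change, last versus first of five reads.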
IMPase inh = membrane-permeable compound that blocks inositol monophosphatase; P97697; CHO-M1 cells, IP1 accumulation, HTRF TR-FRET ratio; inhibition (IP1 accumulation), % at 46.1 µM; 120,000 tested, under 10 active; AID 901; active means well fitted curve in the direction sought with a large enough effect in the signal ratio, not every such curve was filed as active; inconclusive means small, poorly fitted or top-dose-only effect, or a change in a side signal; inactive means no such curve, though single readings can be large or run the other way; the % refers to the signal ratio;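 further: cells stimulated with carbachol in lithium chloride buffer; plate controls were DMSO basal wells for no effect and reference inhibitor wells for full effect; higher means more IMPase inhibition seen as more IP1 and lower FRET ratio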
Target sequence (P97697 whole entry, looked up): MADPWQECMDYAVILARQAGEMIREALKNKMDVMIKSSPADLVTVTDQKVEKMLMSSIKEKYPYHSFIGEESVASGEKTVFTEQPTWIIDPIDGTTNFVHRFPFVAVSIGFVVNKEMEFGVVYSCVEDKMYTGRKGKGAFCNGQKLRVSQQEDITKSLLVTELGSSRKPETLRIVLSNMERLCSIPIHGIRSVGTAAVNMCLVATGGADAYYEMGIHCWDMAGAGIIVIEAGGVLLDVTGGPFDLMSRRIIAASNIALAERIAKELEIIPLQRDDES
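Cellular IMPase inhibition is scored as a rise in cytosolic IP1, detected by competitive TR-FRET between d2-labelled IP1 and a europium anti-IP1 antibody. M1-expressing CHO cells were stimulated with carbachol for 30 min at 37C, with lithium (50 mM LiCl) present in the buffer.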
ALDH1A1 inh = inhibitors of human aldehyde dehydrogenase 1A1; Purified ALDH1A1, NADH fluorescence, propionaldehyde substrate; Potency, µM (series often up to 75.3 µM), for inactives: at the highest dose activity, negative = inhibition, hits mostly inhibitors; 7.3% of 220,000 active; AID 1030;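 further: potency means the concentration at half of the fitted maximal effect; plate controls were no enzyme wells and a reference inhibitor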
Target sequence (P00352 whole entry, looked up): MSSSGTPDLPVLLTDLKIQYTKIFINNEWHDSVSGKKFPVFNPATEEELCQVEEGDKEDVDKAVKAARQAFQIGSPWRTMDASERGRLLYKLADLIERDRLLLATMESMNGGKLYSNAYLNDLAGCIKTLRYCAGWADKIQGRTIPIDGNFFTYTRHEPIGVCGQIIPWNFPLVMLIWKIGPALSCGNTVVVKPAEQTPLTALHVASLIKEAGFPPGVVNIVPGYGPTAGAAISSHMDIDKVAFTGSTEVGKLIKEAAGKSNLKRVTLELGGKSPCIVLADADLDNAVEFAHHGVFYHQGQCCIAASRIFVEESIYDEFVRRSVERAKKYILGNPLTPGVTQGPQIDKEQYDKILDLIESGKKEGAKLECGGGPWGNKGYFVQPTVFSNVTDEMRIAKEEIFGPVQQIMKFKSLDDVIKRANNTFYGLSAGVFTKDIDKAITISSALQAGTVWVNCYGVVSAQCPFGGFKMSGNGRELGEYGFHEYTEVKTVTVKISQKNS
An asterisk follows results filed as active; [ ] = another dose, or the depositor's remark. Compounds with a hit are over-represented: about 11% of the library has one in this group of screens. Unless noted, the call rests on the fitted dose curve; in most records, active means well fitted inhibition curve with a large enough effect (not every such curve was filed as active); inconclusive means small, poorly fitted or top-dose-only effect, or another doubt; inactive means no such curve, though single readings can be large or run the other way. Unless noted, on the % scale 0 is the no-effect control and ±100 the full control effect.

For COCCN1C(=O)/C(=C/c2cc3c(cc2Br)OCO3)NC1=S the results were NPSR antagonist 6.7%, IMPase Li cell 9.4% and ALDH1A1 inh 0.199µM*.
`CCCn1c(C)nc2c(NCCCN(C)C)nc(C)nc21` gave IMPase Li cell 6.1%, HPGD block -12.5% and ALDH1A1 inh 13.8%.
Screening Cc1ccc(S(=O)(=O)N(C)C)cc1NC(=O)CCc1c[nH]c2ccccc12 returned NPSR antagonist -6.3%, IMPase Li cell 7.1% and ALDH1A1 inh 4.47µM*.
CCOC(=O)N1CCC(N2Cc3cccc(C(=O)NCc4ccccc4OC)c3C2=O)CC1 was read as NPSR antagonist -16.8%[46.1 µM], IMPase Li cell 13.5%, PNC inhibitor -100.0*, HPGD block -11.3%, IMPase inh -2.2 and ALDH1A1 inh 5.5%.
`COc1cc(/C=C/C(=O)NC(C)CCc2ccccc2)cc(OC)c1OC` (centres undefined) gave NPSR antagonist -5.9%, IMPase Li cell 9.0%, PNC inhibitor -3.1, HPGD block inconclusive and ALDH1A1 inh inconclusive.
Cc1csc(NC(=O)CCc2ccc(S(=O)(=O)N3CCOCC3)cc2)n1 was read as NPSR antagonist 11.9%[46.1 µM], IMPase Li cell 18.3%[38.3 µM], PNC inhibitor 2.7, HPGD block -21.3%, IMPase inh 3.3 and ALDH1A1 inh inconclusive.
For O=S(=O)(NC1CCCC1)c1ccc(S(=O)(=O)NC2CCCC2)cc1 the results were NPSR antagonist -3.0%[7.67 µM], IMPase Li cell -16.2%[38.3 µM], PNC inhibitor inconclusive, HPGD block -12.2%, IMPase inh 5.8 and ALDH1A1 inh -7.1%.
`O=C(c1cn(-c2ccccc2)nc1-c1ccc(F)cc1)N1CCOCC1` gave NPSR antagonist -29.0%[7.67 µM], IMPase Li cell 9.8%[38.3 µM], PNC inhibitor -9.5, HPGD block -10.1%, IMPase inh 1.3 and ALDH1A1 inh inconclusive.
For COc1ccccc1C(=O)CC1(O)C(=O)N(CC(N)=O)c2ccccc21 (centres undefined) the results were IMPase inh 4.1.
COCCCNC(=O)c1ccc(N(C)S(=O)(=O)c2ccc(OC)cc2)cc1 was read as NPSR antagonist -8.7%[46.1 µM], IMPase Li cell 4.0%, PNC inhibitor inconclusive, HPGD block 1.12µM*, IMPase inh 5.8 and ALDH1A1 inh -5.3%.
`O=C(c1ccccc1)N1CCN(C(=O)C23CC4CC(CC(C4)C2)C3)CC1` gave NPSR antagonist -16.6%[46.1 µM], IMPase Li cell -7.5%[38.3 µM], PNC inhibitor -126.9*, HPGD block -8.8%, IMPase inh -8.6 and ALDH1A1 inh 25.1µM*.
O=C(O/N=C1\CCS(=O)(=O)c2sccc21)c1c(F)cccc1F was read as NPSR antagonist 5.8%, IMPase Li cell -3.9% and ALDH1A1 inh inconclusive.
For O=C(c1cnccn1)N1CCC2(CCCN(c3ccncc3)C2)CC1 the results were IMPase Li cell 18.6%, HPGD block -0.2% and ALDH1A1 inh 3.9%.
For CC(C)C1S/C(=N/N=C/c2cccs2)NC1=O (centres undefined) the results were NPSR antagonist -8.2%[46.1 µM], IMPase Li cell 2.5%[38.3 µM], PNC inhibitor inconclusive, HPGD block 25.1µM*, IMPase inh 4.7 and ALDH1A1 inh inconclusive.
Screening Cc1ccc(C(=O)N/N=C\C=C\c2ccccc2[N+](=O)[O-])cn1 returned NPSR antagonist -23.6%, IMPase Li cell 14.5% and ALDH1A1 inh 7.94µM*.
`O=C1CC(c2ccccc2)Oc2ccccc21` (centres undefined) gave IMPase Li cell -3.2%, HPGD block -16.9% and ALDH1A1 inh -3.1%.
`CCC1CN2CCC1CC2[C@@H](NC(=S)Nc1cc(C(F)(F)F)cc(C(F)(F)F)c1)c1cccc2ccc(OC)cc12` (some centres undefined) gave IMPase Li cell -1.5%, HPGD block -9.4% and ALDH1A1 inh 0.5%.
CCOC(=O)c1sc(NC(=O)CSc2nc(C)cc(C)n2)c(C#N)c1C was read as NPSR antagonist -17.6%[46.1 µM], IMPase Li cell -10.1%[38.3 µM], PNC inhibitor 51.3, HPGD block -11.5%, IMPase inh -12.8 and ALDH1A1 inh -4.7%.
For CCCCCCNC(=O)Cc1c(O)c2ccccc2[nH]c1=O the results were NPSR antagonist -2.8%[46.1 µM], IMPase Li cell 11.7%[38.3 µM], PNC inhibitor inconclusive, HPGD block inconclusive, IMPase inh -2.8 and ALDH1A1 inh inconclusive.
For O=C(N/N=C/c1ccc(N2CCOCC2)s1)c1ccccc1Cl the results were NPSR antagonist -38.4%, IMPase Li cell 15.8% and ALDH1A1 inh 15.8µM*.
`Cc1cc2cc(C(c3nnnn3C3CCCC3)N(Cc3cccnc3)Cc3ccco3)c(=O)[nH]c2cc1C` (centres undefined) gave NPSR antagonist -17.1%[46.1 µM], IMPase Li cell 20.2%[38.3 µM], PNC inhibitor 11.0, HPGD block inconclusive, IMPase inh 1.5 and ALDH1A1 inh 14.1µM*.
CCOc1cc(CNCc2ccccn2)ccc1OCC(=O)NC1CCCCC1 was read as NPSR antagonist 16.0%[46.1 µM], IMPase Li cell 23.9%[38.3 µM], PNC inhibitor 28.7, HPGD block -2.7%, IMPase inh 5.9 and ALDH1A1 inh -11.6%.
`COc1cc2c(cc1OC)CN(Cc1nc3ccsc3c(=O)[nH]1)CC2` gave NPSR antagonist -5.6%[46.1 µM], IMPase Li cell 17.7%[38.3 µM], PNC inhibitor -83.4*, HPGD block inconclusive, IMPase inh -4.3 and ALDH1A1 inh inconclusive.
Screening CO[C@H]1COC(=O)[C@H](C)COC(=O)[C@@H](Cc2ccccc2)NC(=O)C/C=C\[C@H]1C returned ALDH1A1 inh 3.4%[13.5 µM].
Cn1cnnc1Sc1ccc(/C=C(\CCC(=O)O)c2nc3ccccc3s2)cc1[N+](=O)[O-] was read as NPSR antagonist 3.0%, IMPase Li cell -2.6% and ALDH1A1 inh 11.9µM*.
`COc1ccc(C(=O)N2CCC[C@@]3(CCN(Cc4nccs4)C3)C2)cc1` gave IMPase Li cell 8.0%, HPGD block -24.2% and ALDH1A1 inh 8.91µM*.
For CC1=NN(c2ccccc2)C(=O)C1N=Nc1ccccc1 (centres undefined) the results were NPSR antagonist -2.4%, IMPase Li cell 1.7%, PNC inhibitor -9.0, HPGD block -1.0% and ALDH1A1 inh 19.2%.
COc1ccc(NC(=O)CCC(=O)OCc2ccc(Br)cc2)cc1 was read as NPSR antagonist 7.2%, IMPase Li cell 1.1%, PNC inhibitor 61.7, HPGD block 0.3% and ALDH1A1 inh -6.7%.
Screening N#CCc1ccc(C(=O)c2ccccc2)s1 returned NPSR antagonist -4.7%[46.1 µM], IMPase Li cell 7.2%[38.3 µM], PNC inhibitor -81.9*, HPGD block 28.2µM*, IMPase inh -13.0[1.84 µM] and ALDH1A1 inh inconclusive.
CC(C)n1c2ccccc2c2nnc(SCC(=O)Nc3ccccc3C(=O)O)nc21 was read as NPSR antagonist -12.3%, IMPase Li cell 7.94µM* and ALDH1A1 inh inconclusive.

Compound activity from PubChem BioAssay.
